# Data: PubChem BioAssay (NCI)
# This is part of a sample that, as a whole, favours compounds with a hit. Of some 79,000 tested, about 15% had one in any assay. Unmarked numbers belong to inactive results. Activity calls are given as the source filed them. Cut-off read from the data, not from the text of the source: active = growth inhibition above about 70%; inactive = the rest.
# Columns and labels:
# [1] = NCI Yeast Anticancer Drug Screen. Data for the rad50 strain (AID 155);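 note: 0% = growth of vehicle-only cultures of the same strain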; details: S. cerevisiae rad50 strain growth inhibition, hits give high values
# How it was run: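 Growth of the mutant yeast was measured after compound exposure and referenced to vehicle-treated cultures.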
# [2] = NCI Yeast Anticancer Drug Screen. Data for the mec2-1 strain (AID 157); details: S. cerevisiae mec2-1 strain, hits give high values
# How it was run: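 Readout is yeast growth inhibition, normalised to vehicle-treated controls, in the mec2-1 strain exposed to compound.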
# [3] = NCI Yeast Anticancer Drug Screen. Data for the sgs1 mgt1 strain (AID 161);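 note: 0% = growth of cultures given vehicle only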; details: S. cerevisiae sgs1 mgt1 strain, hits give high values
# How it was run: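 This yeast growth screen uses a strain with defined DNA-repair lesions; compound-treated growth is compared with vehicle-treated growth.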
# [4] = NCI Yeast Anticancer Drug Screen. Data for the cln2 rad14 strain (AID 165);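 note: 0% = growth equal to vehicle treated cultures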; details: S. cerevisiae cln2 rad14 strain, hits give high values
# How it was run: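 Relative to vehicle controls, growth inhibition of compound-treated cln2 rad14 yeast was recorded.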
# [5] = NCI Yeast Anticancer Drug Screen. Data for the bub3 strain (AID 167); details: S. cerevisiae bub3 mutant strain, hits give high values
# How it was run: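 Whole-cell yeast assay. The mutant strain was incubated with compounds, and growth inhibition was determined by comparison with vehicle-treated cells.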
# [6] = NCI Yeast Anticancer Drug Screen. Data for the mlh1 rad18 strain (AID 175); details: S. cerevisiae mlh1 rad18 strain growth inhibition, hits give high values
# How it was run: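 Test agents were incubated with a yeast strain of defined genotype (DNA damage repair defect). Inhibition of growth was derived by comparison with vehicle-exposed cultures.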
# [7] = at 5.0 µM (retest, dose inferred, filed as 0.5)
# [8] = at 50.0 µM (retest, dose inferred, filed as 5.0)
SMILES,"growth inhibition [1, 7] [%]","growth inhibition [1, 8]",growth inhibition ([1]; at 50.0 µM),"growth inhibition [2, 7] [%]","growth inhibition [2, 8]",growth inhibition ([2]; at 50.0 µM),"growth inhibition [3, 7] [%]","growth inhibition [3, 8]",growth inhibition ([3]; at 50.0 µM),"growth inhibition [4, 7] [%]","growth inhibition [4, 8]",growth inhibition ([4]; at 50.0 µM),"growth inhibition [5, 7] [%]","growth inhibition [5, 8]",growth inhibition ([5]; at 50.0 µM),"growth inhibition [6, 7] [%]","growth inhibition [6, 8]",growth inhibition ([6]; at 50.0 µM)
O=[N+]([O-])c1ccc(C2=CSc3ccccc3N2)cc1,-17,6%,49.7%,-30,-5%,59.4%,-11,-7%,58%,11,25%,22.9%,-16,19%,73.4% (active),-43,31%,58.2%
Oc1cc2ccccc2c2ccccc12,0,93% (active),99.2% (active),2,83% (active),99.2% (active),4,87% (active),98.9% (active),-15,97% (active),98.5% (active),16,96% (active),99.2% (active),6,93% (active),98.9% (active)
CCOC(=O)c1c(C)[nH]c(CO)c1C,-1,14%,28.1%,6,20%,38%,2,24%,43.1%,4,0%,31.8%,4,8%,34%,-1,13%,65.5%
S=C(N/N=C1\C=Cc2ccccc2C1)N/N=C1\C=Cc2ccccc2C1,0,17%,55.5%,-4,59%,41.4%,-7,45%,41.7%,2,4%,36.1%,-3,36%,62.4%,18,56%,71% (active)
CC1N=C(Cc2ccccc2)SC1C (configuration not stated),-2,81% (active),74.5% (active),-5,85% (active),86.1% (active),0,87% (active),86.8% (active),-9,85% (active),88% (active),0,83% (active),88.3% (active),-1,84% (active),85.8% (active)
O=C(CNC(=O)C(CSCc1ccccc1)NC(=O)OCc1ccccc1)Oc1c(Cl)c(Cl)c(Cl)c(Cl)c1Cl (configuration not stated),10,34%,46.9%,8,30%,61.9%,2,30%,68.8%,3,20%,25.6%,-4,13%,15.9%,9,51%,66.4%
Cc1ccc(S(=O)(=O)Nc2ccc3c(c2)C(=O)c2ccccc2-3)cc1,14,90% (active),91.7% (active),6,93% (active),91.4% (active),7,95% (active),91.3% (active),-5,89% (active),58.5%,6,94% (active),93.7% (active),17,94% (active),84.9% (active)
O=[N+]([O-])c1cc(Cl)c(Cl)cc1NS(=O)(=O)c1ccccc1,17,45%,29.1%,-8,51%,49.5%,7,58%,39.4%,25,84% (active),54.5%,9,57%,40.4%,10,76% (active),71.2% (active)
CC1CC(C)C(C)C(CO)C1 (configuration not stated),8,-3%,-22.4%,4,-3%,-3.2%,-8,-1%,-22.6%,-1,-3%,40%,0,4%,-0.05%,6,-5%,-12.2%
